Screening results (PubChem)
Wee1 stabilizer: inhibitors of human Wee1 degradation. AID 1321. HeLa Luc-Wee1K328M stability, luciferase luminescence; 100% = proteasome inhibitor MG132 effect. P30291. hit rate 1.2% among 220,000. reporter increase, % at 5 µM;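 active = activation above the mean of all tested compounds plus 3 SD, set per screening run, cut at about 8.8% in these data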;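 also: cells exposed to compound for 20 h before luminescence read; 0% = DMSO alone and 100% = MG132 at 30 µM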
Target sequence (P30291 whole entry K328M): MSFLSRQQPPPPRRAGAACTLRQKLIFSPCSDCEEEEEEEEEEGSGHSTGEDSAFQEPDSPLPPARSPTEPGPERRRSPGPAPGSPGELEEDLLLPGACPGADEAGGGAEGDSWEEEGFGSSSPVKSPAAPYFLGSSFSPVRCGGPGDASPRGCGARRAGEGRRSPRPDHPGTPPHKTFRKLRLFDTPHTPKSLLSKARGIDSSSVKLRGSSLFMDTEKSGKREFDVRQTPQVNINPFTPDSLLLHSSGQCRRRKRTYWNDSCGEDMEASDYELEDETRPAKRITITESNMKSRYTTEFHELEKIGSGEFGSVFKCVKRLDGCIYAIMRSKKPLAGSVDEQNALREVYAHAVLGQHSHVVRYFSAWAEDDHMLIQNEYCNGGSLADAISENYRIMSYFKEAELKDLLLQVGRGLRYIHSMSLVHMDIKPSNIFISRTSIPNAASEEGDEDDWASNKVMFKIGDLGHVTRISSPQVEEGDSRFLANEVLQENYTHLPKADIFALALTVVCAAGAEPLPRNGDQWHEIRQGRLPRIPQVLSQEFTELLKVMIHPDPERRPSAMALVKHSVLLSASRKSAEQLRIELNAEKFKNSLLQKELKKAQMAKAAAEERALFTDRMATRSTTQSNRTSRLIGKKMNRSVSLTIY
APP 5'UTR act: activates APP 5'UTR luciferase reporter | SH-SY5Y APP 5'UTR luciferase reporter, luminescence; zero percent = DMSO vehicle wells | hit rate 1% among 190,000 | activation, % at 2 µM;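 active = activation above a set limit, based on mean plus 3 SD of controls, cut at about 140% in these data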
APP 5UTR inh: APP translation inhibition; SH-SY5Y APP 5'UTR-luciferase reporter, luminescence; hit rate 0.82% among 190,000; inhibition, % at 2 µM;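 active = inhibition above a set limit, derived from the sample mean plus 3 SD, cut at about 45% in these data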
STAT1 activator: STAT1 signaling activation. hit rate 2.6% among 200,000. activation (% of control), % at 5.5 µM. NIH 3T3 STAT1-luciferase reporter, IFN-gamma, luminescence; 100% = IFN-gamma alone, no compound;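 active = activation above the screen-wide mean activation plus 3 SD, cut at about 130% in these data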;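 also: raw ratio to IFN-gamma control signal so 100% means no change and 0% no light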
Hsp70 activator: transcriptional activators of Hsp70; activation, % at 10 µM; hit rate 0.04% among 200,000; HeLa Hsp70 promoter luciferase reporter, luminescence; scaled: vehicle 0, proteasome-inhibitor control 100%;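 active = activation above the mean across all tested compounds plus 3 SD, cutoff set per campaign, cut at about 5.5% in these data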;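 also: 100% = MG132 at 30 µM as the positive control and 0% = DMSO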
NF-kB expr up: compounds increasing NF-kB expression in human neuronal cells. hit rate 1.6% among 190,000. NF-kB reporter expression; stronger effect = higher value. AID 1239. fold change at 12.5 µM; in the data active = fold change above about 3.3
STAT1 activ conf: confirmation of STAT1 signaling activators; hit rate 97% among 1,200; shares compounds with STAT1 activator; activation (% of control), % at 5.7 µM; AID 1262; NIH 3T3 STAT1-luciferase reporter, IFN-gamma potentiation, luminescence; 100% = IFN-gamma EC80 alone, no compound;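 active = activation above a set limit carried over from the earlier primary STAT1 screen, cut at about 140% in these data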;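 also: simple ratio to median IFN-gamma plus DMSO wells so 0% means no light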
NFkB act STAT1ct: NF-kappaB activation in STAT1 activator counter-screen. shares compounds with STAT1 activator. HEK293T NF-kB luciferase reporter, TNF-alpha stimulated, luminescence; 100% = TNF-alpha with vehicle only. activation (% of control), % at 5.7 µM. hit rate 43% among 1,200. AID 1306;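 active = activation above the mean of solvent-only control wells plus 3 SD, set per campaign, cut at about 130% in these data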;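 also: TNF-alpha given at a submaximal dose yielding about 80% of full reporter signal; values are well signal over median control so 100% means no change and 0% no light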
STAT3 act 2: activates human STAT3, counter-screen to STAT1 activators; shares compounds with STAT1 activator; U3A cells STAT3-luciferase reporter, IL-6, luminescence; cells lack STAT1; 100 = IL-6 alone, no compound effect; activation (% of control), % at 5.7 µM; hit rate 46% among 1,200; AID 1316;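 active = activation above the solvent-only control well mean plus 3 SD, set per plate batch, cut at about 110% in these data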;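 also: 0% = no luminescence and 100% = median IL-6 plus DMSO wells; higher means more STAT3 reporter activation so hits are non-selective activators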
Active calls of the source: *; x = no result shown. Only some compounds are listed: those with a hit (about 4.8% of all), similar ones and a draw of the others.

SMILES	Wee1 stabilizer	APP 5'UTR act	APP 5UTR inh	STAT1 activator	Hsp70 activator	NF-kB expr up	others
O=C(Nc1ccccc1)c1cccn(Cc2ccccc2)c1=O	3.1	43.1	-43.1	131.7*	-0.2	2.12
COc1ccc(NP(=O)(Nc2ccc(OC)cc2)Oc2ccccc2)cc1	-2.0	10.2	-10.2	101.4	-0.6	1.07
O=C(O)CC1OCC=C2CN3CCC45c6ccccc6NC4C1C2CC35 (stereo unspecified)	0.5	x	x	x	x	x
O=C1C(=O)c2ccccc2-c2ccccc21	2.6	-58.1	58.1*	103.9	-0.4	0.1
COc1ccc(Oc2cc(NC(=O)c3nn(C)cc3[N+](=O)[O-])cc([N+](=O)[O-])c2)cc1	8.1	-94.6	94.6*	74.0	3.5	3.06
CC(=O)Nc1ccccc1C(=O)OCc1cccc(F)c1	1.3	3.3	-3.3	183.6*	-0.1	1.04	STAT1 activ conf=182.1*;NFkB act STAT1ct=124.2;STAT3 act 2=107.9
COc1ccc(CC2(CCc3ccncc3)C(=O)NC(=O)NC2=O)cc1	0.5	-9.6	9.6	102.5	-0.2	0.94
O=[N+]([O-])c1ccc(N2CCOCC2)c2ccncc12	0.1	-13.4	13.4	93.0	-0.1	1.01
CSc1ccc(CNC2CN3CCC2CC3)cc1 (stereo unspecified)	-1.5	3.0	-3.0	99.7	-0.3	1.25
CCCC(=O)OCC[N+](C)(C)C	9.4*	-19.5	19.5	102.2	-0.3	1.06
O=C(Nc1ccccc1)N1CCC2(CC1)OCCO2	1.8	17.3	-17.3	105.0	0.1	1.34
CCOC(=O)CC(NC(=O)C(Cc1ccc(N(CCCl)CCCl)cc1)NC(C)=O)C(=O)OCC (stereo unspecified)	-0.9	-85.7	85.7*	97.9	0.1	2.15
C#CCOc1cc(C2C3=C(COC3=O)Nc3cc4c(cc32)OCO4)ccc1OC (stereo unspecified)	6.8	-92.4	92.4*	98.5	0.5	1.16
CC(C)N(CCC(C(N)=O)(c1ccccc1)c1ccccn1)C(C)C (stereo unspecified)	-1.9	22.4	-22.4	93.8	-0.2	1.17
O=C(Cn1nc(Cc2cccnc2)c2ccccc2c1=O)N1CCC2(CC1)OCCO2	1.0	15.9	-15.9	103.3	0.3	0.94
Clc1ccccc1CNC1CN2CCC1CC2 (stereo unspecified)	11.3*	6.1	-6.1	100.8	-0.2	1.18
O=C1NC(=O)C(CCc2ccncc2)(Cc2ccc(OCc3ccccc3)cc2)C(=O)N1	8.8*	x	x	x	x	x
Cc1cc(C)nc(NC2=NCCS2)n1	1.0	-7.7	7.7	98.5	0.2	1
O=C1C(=O)c2cccc3cccc1c23	-3.6	-0.3	0.3	98.9	-0.3	1.37
Cn1c(O)c(C(=O)c2ccccc2)c(=O)n(C)c1=O	0.2	6.3	-6.3	102.5	0.7	0.47
CNC(=O)Oc1cccc2ccccc12	-2.4	x	x	x	x	x
Cc1ccc2nc(N3CCN(C)CC3)[nH]c2c1	-1.2	15.4	-15.4	133.3*	0.0	1.85
Cc1cccc(C)c1NC1=NCCCCS1	-3.0	6.2	-6.2	103.6	-0.5	1.07
CN1C(=O)/C(=C\c2ccc(N3CCCCC3)o2)C(=O)NC1=S	2.7	13.6	-13.6	132.8*	0.0	2.24
CN[C@H](C)[C@H](O)c1ccccc1	-2.9	-12.6	12.6	x	0.3	x
SMILES	Wee1 stabilizer	APP 5'UTR act	APP 5UTR inh	STAT1 activator	Hsp70 activator	NF-kB expr up	others
Cc1ccccc1CN1CCN(c2ccc(Cl)cc2)CC1	3.6	-3.8	3.8	108.9	-0.1	1.07
COc1ccc2nc(NC3=NCCN3)sc2c1	1.5	56.1	-56.1	139.8*	-0.4	3.04
NC(=O)c1cn(C2OC(CO)C(O)C2O)c2ncnc(N)c12 (stereo unspecified)	-3.3	-95.2	95.3*	96.0	-0.6	2.85
CC(=O)NC(Cc1ccc(N(CCCl)CCCl)cc1)C(=O)NC(C(=O)O)C(C)C (stereo unspecified)	-1.0	-1.6	1.6	90.4	-0.2	1.34
COc1ccc(C(CNC(=O)Cc2ccc(Cl)c(Cl)c2)N(C)C)cc1 (stereo unspecified)	0.8	-1.2	1.2	110.7	-0.2	0.73
CCCCCSc1cc(OC)c(CCN)cc1OC	2.2	-55.1	55.1*	103.0	0.1	1.75
Cc1ccc(C(=O)C2CN(C)CC2C(=O)c2ccc(C)cc2)cc1 (stereo unspecified)	0.8	48.0	-48.0	109.7	0.1	1.13
CN=C(SCc1ccccc1)c1c(O)n(C)c(=O)n(C)c1=O	9.3*	3.5	-3.5	89.5	0.3	x
O=C(Nc1ccncc1)c1cccn(Cc2ccccc2)c1=O	7.3	10.3	-10.3	86.8	-0.3	0.95
Nc1nc(SCCC(F)=C(F)F)n[nH]1	7.9	-6.0	6.0	104.8	-0.4	1.23
O=C(NC(=O)c1c(F)cccc1F)Nc1cc(Cl)c(F)c(Cl)c1F	-0.5	x	x	x	x	x
C1=C(CCNCc2ccccc2)CCCC1	9.3*	-12.6	12.6	106.4	-0.1	1.01
CCOC(=O)c1c(C)n(CCOC)c2ccc(O)cc12	9.0*	-1.4	1.5	92.0	0.1	1.07
COc1cc2c(cc1/C=C/[N+](=O)[O-])OCO2	10.7*	-22.8	22.8	103.3	2.7	2.43
COc1ccc(P2(=O)Nc3ccccc3N2)cc1	0.2	171.4*	-171.4	125.1	-0.1	1.14
CNC(=O)Oc1ccc(-c2cn3cc(C)ccc3n2)cc1	-5.5	48.8	-48.8	28.1	-0.7	4.98*
CN1/C(=C\C=C\C2=[N+](C)c3ccc4ccccc4c3C2(C)C)C(C)(C)c2ccccc21	-4.2	-94.9	94.9*	35.7	0.0	0.16
Clc1ccccc1Nc1ncnc(-n2cccc2)n1	-0.1	93.5	-93.5	135.5*	0.6	2.05
CNC(=O)Oc1cccc(-c2cn3cc(Cl)ccc3n2)c1	-0.2	170.1*	-170.1	117.3	-0.5	8.18*
O=C(c1ccccc1)C(CN1CCCC1)c1ccccc1 (stereo unspecified)	-2.3	-92.1	92.1*	72.9	-0.1	0.97
c1ccc2sc(NC3=NCCN3)nc2c1	1.9	9.5	-9.5	121.3	0.0	2.38
Fc1ccc(CNCCc2ccccc2)cc1	-2.6	7.6	-7.6	107.5	0.1	1.21
